Screens as filed in PubChem BioAssay.
This is a sample that favours compounds with a hit; in the whole collection about 3.3% have one here.
USP1 inh: USP1/UAF1 (human) deubiquitinase inhibition; O94782; recombinant USP1/UAF1, Ub-Rhodamine cleavage fluorescence; Potency, µM (top dose mostly 57.1 µM), without a hit: at the highest dose activity change, negative = inhibition, most hits filed as inhibitors; 390,000 tested, 0.23% active; also: potency is read from the fitted curve at half-maximal effect; nearly all actives have a fitted effect of over 60% in size
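High-throughput fluorogenic screen: 1nM USP1/UAF1 complex, Ub-Rho substrate 150nM final, 50mM HEPES pH 7.8 with 0.5mM EDTA, 0.1 mg/ml BSA, 1mM TCEP and 0.01% Tween-20.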
WRN inhibitor: WRN helicase (human) inhibition. Q14191. WRN helicase unwinding, fluorescent forked duplex, kinetic. Potency, µM (doses to about 114 µM), inactives show at the highest dose activity change, negative = inhibition, usual class: inhibitors. 360,000 tested, 0.46% active. AID 651768; also: potency is read from the fitted curve at half-maximal effect; nearly all actives have a fitted effect of over 55% in size
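WRN at 20 nM final was preincubated with compound for 15 min at room temperature; reaction started with 100 nM forked duplex oligonucleotide carrying fluorophore and quencher plus 2 mM ATP (final). Unwinding followed kinetically by red fluorescence (ex 525/em 598 nm).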
PI5P4Ka inh: inhibitors of human PI5P4K alpha | 330,000 tested, 1.2% active | PI5P4Kalpha enzyme, ADP-Glo luminescence, 60 min; hits give low values | max response, %; active = max response of -50% or lower; inconclusive = between -30% and -50%; inactive = -30% or higher; also: value at the top dose of about 77 µM
Target sequence (P48426 whole entry, looked up): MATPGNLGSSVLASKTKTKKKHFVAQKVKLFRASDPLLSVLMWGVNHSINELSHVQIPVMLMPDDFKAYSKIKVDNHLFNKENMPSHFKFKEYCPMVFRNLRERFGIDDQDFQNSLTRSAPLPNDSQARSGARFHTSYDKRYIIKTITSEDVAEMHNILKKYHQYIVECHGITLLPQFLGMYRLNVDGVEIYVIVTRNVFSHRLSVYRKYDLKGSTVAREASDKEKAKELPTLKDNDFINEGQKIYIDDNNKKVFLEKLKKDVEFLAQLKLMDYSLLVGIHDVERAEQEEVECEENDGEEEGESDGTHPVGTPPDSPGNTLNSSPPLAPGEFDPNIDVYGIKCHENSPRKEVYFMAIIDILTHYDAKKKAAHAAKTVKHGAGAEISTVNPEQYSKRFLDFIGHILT
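Compounds were pin-transferred onto PI5P4Kalpha and substrate in HEPES pH 7.4 buffer with EGTA, CHAPS and 5% DMSO. ATP (5 microM final) started the reaction, which ran 60 minutes at room temperature before ADP-Glo detection.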
USP2a inh: blocks human ubiquitin-specific protease USP2a | O75604 | Potency, µM (top dose mostly 38.3 µM), without a hit: at the highest dose activity change, negative = inhibition, hits mostly inhibitors | USP2 core, Ub-CHOP2 coupled fluorogenic reporter, 485/531 | 330,000 tested, 0.01% active;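 also: potency is read from the fitted curve at half-maximal effect; plate controls were DMSO wells for no effect and full inhibition by NEM control for full effect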
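USP2 core (10nM final) preincubated 30min RT with compound in 20mM Tris-HCl pH 8.0, 2mM CaCl2, 2mM beta-mercaptoethanol, 0.05% CHAPS; 25nM Ub-CHOP2 plus 25nM reporter substrate added, fluorescence (Ex485/Em531) read after 60min.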
PLK1 PBD inh: blocks phosphopeptide binding to human PLK1 polo-box domain; Plk1 PBD binding of FITC phosphopeptide, fluorescence polarization; Potency, µM, for inactives: max response, negative = inhibition, most hits filed as inhibitors; 360,000 tested, 2.8% active; AID 720504; also: potency is read from the fitted curve at half-maximal effect; series mostly up to about 57 µM; nearly all actives have a fitted effect of over 65% in size
The depositor's hits bear a star; ! = a repeat was not active; [ ] = another dose, or the depositor's remark. Unless noted, calls follow the shape of the dose curve; as a rule, active = well fitted curve in the direction sought with a large enough effect; inconclusive = small, poorly fitted or top-dose-only effect, or another doubt; inactive = no such curve, though single readings can be large; an effect the other way counts as inactive or inconclusive. Unless noted, % is scaled to controls: 0 for no effect and ±100 for the full control effect.

How did Cc1ccc(CNC(=O)CCS(=O)(=O)c2cc3c(cc2Cl)NC(=O)CO3)cc1 do in these assays?
USP1 inh: -28.6%; WRN inhibitor: 3.5%; PI5P4Ka inh: -20.7; USP2a inh: 3.1%; PLK1 PBD inh: 26.7µM*

How did COc1ccc(CN2C(=O)c3ccc(C(=O)O)cc3C2=O)cc1 do in these assays?
USP1 inh: -7.8%; WRN inhibitor: -0.7%; PI5P4Ka inh: -62.8*; USP2a inh: 4.4%; PLK1 PBD inh: -1.4%

Results for CCOC(=O)c1c(NC(=O)c2ccccc2)sc2c1CCc1ccccc1-2 ?
USP1 inh: -25.0%; WRN inhibitor: -8.5%; PI5P4Ka inh: 7.7; USP2a inh: 2.6%; PLK1 PBD inh: 6.7µM*

What do the screens show for `CCOc1ccc(N)c(SSc2cc(OCC)ccc2N)c1`?
USP1 inh: -22.0%; WRN inhibitor: -11.3%[11.6 µM]; PI5P4Ka inh: inconclusive; USP2a inh: 1.0%; PLK1 PBD inh: 1.68µM*

How did Cc1ccc(NC(=O)c2cc(S(=O)(=O)N3CCC4(CC3)OCCO4)ccc2F)cc1Cl do in these assays?
USP1 inh: -15.7%

How did CCOCN(C(=O)Cn1cnc2cc(C)c(C)cc21)c1c(C)cccc1CC do in these assays?
USP1 inh: -15.0%

How did CC(=O)c1cc(O)c2ccccc2c1O do in these assays?
USP1 inh: inconclusive; WRN inhibitor: -11.9%[11.6 µM]; PI5P4Ka inh: inconclusive; USP2a inh: -1.0%; PLK1 PBD inh: 5.32µM*

How did COc1cc(Cl)c(C)cc1NC(=O)CSc1cc(-c2ccccc2)nc(C)n1 do in these assays?
USP1 inh: -12.5%

How did CC(=O)N1c2ccc(S(=O)(=O)NCC3CCC(C(=O)Nc4ncccc4C)CC3)cc2CC1C (stereo not given) do in these assays?
USP1 inh: -17.5%; WRN inhibitor: 4.2%; PI5P4Ka inh: -4.1; USP2a inh: -0.8%; PLK1 PBD inh: 21.2µM*

What do the screens show for `COc1ccc(CNC(=O)c2ccc3c(c2)NC(=O)C(C)S3)cc1` (stereo not given)?
USP1 inh: -8.6%; WRN inhibitor: -5.0%; PI5P4Ka inh: inconclusive; USP2a inh: -1.7%; PLK1 PBD inh: 13.4µM*

How did Cc1cc(C(=O)OCC(=O)NC2CCCC2)c2ccccc2n1 do in these assays?
USP1 inh: -5.4%; WRN inhibitor: 3.6%; PI5P4Ka inh: 1.1; USP2a inh: 0.5%; PLK1 PBD inh: -0.9%

Results for C=CCN1C(=O)/C(=C2/C(=O)N(CC(=O)O)c3ccccc32)S/C1=N/c1nccs1 ?
USP2a inh: -0.2%

Results for Cc1ccccc1NC(=O)CN1C(=O)S/C(=C\c2ccc(-c3cc(C(=O)O)ccc3C)o2)C1=O ?
USP1 inh: inconclusive; WRN inhibitor: inconclusive; PI5P4Ka inh: -79.1*; USP2a inh: 9.8%; PLK1 PBD inh: -19.9%

Results for N[C@@H](Cc1cc(I)c(Oc2cc(I)c(O)c(I)c2)c(I)c1)C(=O)O ?
USP1 inh: -25.6%; WRN inhibitor: -26.0%; PI5P4Ka inh: -61.8*; PLK1 PBD inh: inconclusive

Results for Cc1nn(S(=O)(=O)c2ccc(C(C)(C)C)cc2)c(C)c1S(=O)(=O)N1CCC(C)CC1 ?
USP1 inh: -12.6%

How did COCC(=O)N1CCC(Oc2ccc(C(=O)N3CCCCCCC3)cc2)CC1 do in these assays?
USP1 inh: -5.5%; WRN inhibitor: 2.5%; PI5P4Ka inh: -2.4; USP2a inh: 1.8%; PLK1 PBD inh: 1.1%

Results for CCOC(=O)c1c(C)[nH]c(C)c1C(=O)COc1ncnc2ccccc12 ?
USP1 inh: 1.2%; WRN inhibitor: -34.0%; PI5P4Ka inh: -54.6*; USP2a inh: 2.2%; PLK1 PBD inh: 11.9µM*

Results for NS(=O)(=O)c1ccc(NC(=S)NCc2cccs2)cc1 ?
USP1 inh: -14.2%; WRN inhibitor: 1.2%[57.1 µM]; PI5P4Ka inh: -5.4; USP2a inh: -2.0%; PLK1 PBD inh: 23.8µM*

How did O=C(CN1CCOCC1)Nc1cc(C(F)(F)F)ccc1Cl do in these assays?
USP1 inh: -8.4%; WRN inhibitor: -2.6%; PI5P4Ka inh: -8.8; USP2a inh: -0.8%; PLK1 PBD inh: 21.2µM*

What do the screens show for `CCN1C(=O)[C@H]2[C@@H](c3ccc(-c4ccc(Cl)c(Cl)c4)cc3)N[C@@](C)(C(=O)OC)[C@H]2C1=O`?
USP1 inh: -2.3%; WRN inhibitor: 0.4%; PI5P4Ka inh: 0.4; USP2a inh: -0.3%; PLK1 PBD inh: -22.4%

What do the screens show for `CCOCc1nnc(NC(=O)c2cc(OC)c(OC)c(OC)c2)s1`?
USP1 inh: -1.4%; WRN inhibitor: -8.3%; PI5P4Ka inh: 1.7; USP2a inh: -0.1%; PLK1 PBD inh: -2.5%

Results for O=C(CSc1nc(-c2ccc(F)cc2)nc2c1Cc1ccccc1O2)Nc1cccc(C(=O)O)c1 ?
USP1 inh: inconclusive; WRN inhibitor: inconclusive; PI5P4Ka inh: inconclusive; USP2a inh: 3.0%; PLK1 PBD inh: 10.6µM*

How did CC(C)C1Nc2ccc(S(N)(=O)=O)cc2C2C=CCC21 (stereo not given) do in these assays?
USP1 inh: -17.8%; WRN inhibitor: 0.1%; PI5P4Ka inh: inconclusive; USP2a inh: 1.4%; PLK1 PBD inh: -27.7%

How did Cc1cc(C)c(NC(=O)COC(=O)c2cccc3c2C(=O)c2ccccc2C3=O)c(C)c1 do in these assays?
USP1 inh: -19.1%; WRN inhibitor: -9.5%; PI5P4Ka inh: 3.9; USP2a inh: -0.2%; PLK1 PBD inh: 5.4%

How did O=C(CSc1ncccc1-c1nc2ccccc2[nH]1)NCc1ccco1 do in these assays?
USP1 inh: -18.4%; WRN inhibitor: inconclusive; USP2a inh: -2.6%; PLK1 PBD inh: 18.9µM*

How did CCC(Sc1nncn2c1cc1oc(C)cc12)C(=O)Nc1ccc(F)cc1 (stereo not given) do in these assays?
USP1 inh: -16.4%

Results for CC(C)Oc1ccc(CNC(=O)C2COc3ccccc3C2)cc1 (stereo not given) ?
USP1 inh: 3.9%

What do the screens show for `COc1cc(OC)cc(C(=O)NC(=S)Nc2ccc(Cl)c(C(=O)O)c2)c1`?
USP1 inh: -17.5%; WRN inhibitor: 1.3%; PI5P4Ka inh: -9.0; USP2a inh: 1.9%; PLK1 PBD inh: -12.7%

How did CCCCSCCCNC(=O)c1cn(CC)c2ccc(S(=O)(=O)N(C)C3CCCCC3)cc2c1=O do in these assays?
USP1 inh: -17.0%

How did O=C(O)/C=C\C(=O)Nc1cccc(C(=O)Nc2cccc(O)c2)c1 do in these assays?
USP1 inh: 1.9%; WRN inhibitor: -13.8%[57.1 µM]; PI5P4Ka inh: -3.8; USP2a inh: 0.5%; PLK1 PBD inh: 23.8µM*

Results for C=CCSc1nc2c(c(=O)[nH]c(=O)n2C)n1C(C)C ?
USP1 inh: -12.4%; WRN inhibitor: -27.5%; PI5P4Ka inh: -17.8; USP2a inh: -0.8%; PLK1 PBD inh: 26.7µM*
